# Bioassay records as filed in PubChem.
# A selection: hits, their analogues and other compounds. The true share with any hit is near 19%.
# SW480 rereplic: A quantitative high throughput screen for small molecules that induce DNA re-replication in SW480 colon adenocarcinoma cells | SW480 DNA re-replication, Hoechst DNA content imaging, 48 h | Potency, µM (series often up to 46.1 µM), for the others: at the highest dose re-replication activation, actives largely listed as activators | actives 1.8% (n = 340,000); also: potency is read from the fitted curve at half-maximal effect; % of control where 0% means no effect; nearly all actives have a fitted effect of over 55% in size
#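 Quantitative HTS format with DMSO vehicle controls; 48 hr drug incubation at 37 C, then 40 min Hoechst staining and scanning imager measurement at 405 nm excitation.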
# TDP1 cell CPT: qHTS for Inhibitors of human tyrosyl-DNA phosphodiesterase 1 (TDP1): qHTS in cells in presence of CPT; actives 12% (n = 420,000); chicken DT40 Tdp1-/-;hTDP1 cells + 20 nM CPT, ATP luminescence, 48 h; Potency, µM (top dose mostly 46.2 µM), for inactives: at the highest dose activity change, negative = growth inhibition, most hits filed as inhibitors; also: potency is read from the fitted curve at half-maximal effect; % is scaled to controls: 0 for no effect and ±100 for the full control effect; nearly all actives have a fitted effect of over 55% in size
#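 Cell growth measured by CellTiter-Glo luminescence after a minimum 48 h, 37 C compound exposure with 20 nM CPT in Tdp1-knockout DT40 cells stably expressing hTDP1, seeded 400/well; qHTS titration format.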
# Chronic BCR inh: qHTS Assay to Find Inhibitors of Chronic Active B-Cell Receptor Signaling | Potency, µM (series often up to 46.1 µM), without a hit: top-dose activity change, negative = inhibition, usual class: inhibitors | ABC-DLBCL IkBa-CBG/CBR reporter, luminescence ratio, 4 h | actives 0.05% (n = 340,000) | AID 493014, 2011; active = well fitted inhibition curve with a large enough effect in the signal ratio, with a control signal flat, not every such curve was filed as active; inconclusive = small, poorly fitted or top-dose-only effect, or effect the other way, or a change in a side signal; the % refers to the signal ratio;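 also: potency is read from the fitted curve at half-maximal effect; plate controls were basal doxycycline-induced cells for no effect and cells given 10 µM MG132 for full effect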
#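 Doxycycline induced both beetle luciferases in TMD8 lymphoma cells; IKK-driven degradation limits the IkappaBalpha-fused green signal, while red luminescence normalises for cell number and nonspecific effects. Compounds tested up to 46 uM, 4 hrs.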
# IL-1B inflam inh: qHTS for Inhibitors of Inflammasome Signaling: IL-1-beta AlphaLISA Primary Screen; THP-1 LPS/ATP IL-1B secretion, AlphaLISA, 16 h; stronger effect = lower value; activity change, % at 57.5 µM; actives 4.7% (n = 360,000); AID 743279, 2014; in the data active = activity change below about -50%; inconclusive = mostly about -30% to -49%; also: % is scaled to controls: 0 for no effect and ±100 for the full control effect
#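 Secreted IL-1B measured by AlphaLISA bead assay after 16 h compound exposure of THP-1 cells; compounds (final up to 57.5 uM) added 1 h before LPS (250 ng/mL) and ATP (1.25 mM) stimulation; lower signal means less secretion.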
# MCF10A rereplic: A quantitative high throughput screen for small molecules that induce DNA re-replication in MCF 10a normal breast cells | MCF 10A DNA re-replication, Hoechst nuclear intensity, 48 h | actives 2.9% (n = 350,000) | Potency, µM (titrated, usually from 46.1 µM), for the others: top-dose activity, positive = re-replication, actives largely listed as activators; also: potency is read from the fitted curve at half-maximal effect; % of control where 0% means no effect; nearly all actives have a fitted effect of over 50% in size
# TDP1 cell noCPT: qHTS for Inhibitors of human tyrosyl-DNA phosphodiesterase 1 (TDP1): qHTS in cells in absence of CPT | DT40 Tdp1-/- hTDP1 cells, no CPT, ATP luminescence, 48 h | Potency, µM (titrated, usually from 46.2 µM), inactives show top-dose activity change, negative = growth inhibition, usual class: inhibitors | actives 15% (n = 420,000); also: potency is read from the fitted curve at half-maximal effect; % is scaled to controls: 0 for no effect and ±100 for the full control effect; nearly all actives have a fitted effect of over 55% in size
#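 Seeded 400 DT40-hTDP1 cells/well (vehicle DMSO, no 20 nM CPT); pinned compounds; ≥48 hr at 37 °C; CellTiter-Glo luminescence as viability measure.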
# * = called active by the depositor; i = inactive; ? = inconclusive; · = no result given; [ ] = dose if it differs, or a comment. Unless noted, calls follow the shape of the dose curve; as a rule, active = well fitted curve in the direction sought with a large enough effect; inconclusive = small, poorly fitted or top-dose-only effect, or another doubt; inactive = no such curve, though single readings can be large; an effect the other way counts as inactive or inconclusive.
SMILES,SW480 rereplic,TDP1 cell CPT,Chronic BCR inh,IL-1B inflam inh,MCF10A rereplic,TDP1 cell noCPT
O=C1/C(=C/c2ccccc2F)SC(=S)N1CC(=O)N1CCCCC1c1cccnc1 (stereo unspecified),-3%,3.7µM*,?,-61*,?,3.7µM*
CCCCC1CN2CCc3c([nH]c4ccccc34)C2(C)C1 (stereo unspecified),0%[9.22 µM],?,?,?,-11%,18µM*
O=C(NNC(=O)c1ccccc1O)c1ccc(Br)cc1,2.9µM*,?,?,31,-8%,?
Cc1ccc(C)c(NC(=O)CN(C)C(=O)CN2C(=O)NC3(CCc4ccccc43)C2=O)c1 (stereo unspecified),-5%,9.2µM*,0%,1,-11%,8.2µM*
C=CCC[C@H](Cc1ccc(F)cc1)C(=O)OC[C@@H](Cc1c[nH]c2ccccc12)NC(=O)[C@@H](CC=C)CC(=O)NCCO,-5%,?,?,-17,-2%,?
CCN(CC(=O)Nc1cc(Cl)ccc1C)C(=O)CCOc1ccccc1C,-6%,?,-1%,-25,0%,?
CCOC(=O)C1=NOC2(C1)C(=O)Nc1ccc(OC)cc12 (stereo unspecified),·,-13%,·,-19,·,-12%
Cc1cccc(CNc2ncnc3ccc(-c4ccc(C(=O)N(C)C)cc4)cc23)c1,·,?,·,·,·,26µM*
COc1ccc(C(=O)N2CCN(C(=O)c3ccc(-c4ccccc4)cc3)CC2)cc1OC,-2%,-19%,-21%,-9,28%,?
COc1ccc(CNCC(O)COc2ccc3[nH]c(=O)ccc3c2)cc1OC (stereo unspecified),·,10%,·,·,·,-2%
COC(=O)c1c(NC(=O)c2nc3ccccc3s2)sc2c1CC(C)(C)NC2(C)C,-7%,23µM*,0%,-4,8%,21µM*
O=C(c1sc2ccccc2c1Cl)N1CCN(c2ccccn2)CC1,-19%,-1%,-2%,-7,3%,1%
COc1ccc(-n2nc3c(N4CCCC(C(=O)NCCc5ccc(C)cc5)C4)nnc(C)c3c2C)cc1 (stereo unspecified),·,3.3µM*,·,·,·,3.7µM*
O=C(COC(=O)COc1ccc(Cl)cc1)NC1CCCC1,-7%,-4%,2%,-7,-6%,-1%
C=CCN(C(=O)C1CC(=O)N(C2CCCC2)C1)c1nc(-c2ccc(S(C)(=O)=O)cc2)cs1 (stereo unspecified),-9%,15µM*,-7%,0,18%,15µM*
CC1=C(C(=O)Nc2cccc(C)c2C)C2(CCCCC2)OC1=O,·,-21%,·,·,·,-11%
Cc1nc(-c2ccc(S(=O)(=O)NCc3ccc(OC(C)C)cc3)cc2)co1,·,?,·,·,·,26µM*
CCN(CC(=O)Nc1ccccc1C(F)(F)F)C(=O)CCS(=O)(=O)c1ccc(C)cc1,-8%,-10%,10%,2,6%,-6%
C[N+]1(CC(=O)c2ccc(I)cc2)CCCc2ccccc21 (stereo unspecified),·,7.9µM*,·,·,·,7.1µM*
Cc1cccc(/C(N)=N/OC(=O)c2cccc3ccccc23)c1,·,·,6%,·,·,·
CCCN1CCC(=O)NC1=S,6%,-15%,·,9,-36%,7%
CCOC(=O)C1CCCN(Cc2ccc(OC)c(OCc3ccccc3)c2)C1 (stereo unspecified),-16%,-20%,2%,-3,?,0%
CCN1C(N(C)C)=NC[C@@H]1Cc1ccccc1,7%[9.22 µM],0%,-5%,17,1%,-12%
CC(=O)c1cccc(CN2CCC(C(=O)Nc3ccc(Oc4cccnc4)cc3)CC2)c1,2%,?,-9%,i,?,23µM*
CCOc1ccc(S(=O)(=O)N2CCN(Cc3ccc4c(c3)OCO4)CC2)cc1OCC,21%,?,-6%,-1,6%,-8%
SMILES,SW480 rereplic,TDP1 cell CPT,Chronic BCR inh,IL-1B inflam inh,MCF10A rereplic,TDP1 cell noCPT
COc1ccc2c(CNCc3cccs3)c(C(=O)O)n(Cc3ccccc3)c2c1,·,-9%,·,·,·,?
NC(N)=NC(=O)c1nc(Cl)c(N2CCCCCC2)nc1N,-17%,7.1µM*,15%,?,2%,7.1µM*
O=C(Nc1cc2ccc(O)cc2oc1=O)c1ccc(F)cc1,·,-12%,?,·,·,?
C[n+]1ccccc1/C=C/c1ccc2ncccc2c1,-2%,5%,5%,-9,0%,1%
COc1ccc(NS(=O)(=O)c2cccc(C(=O)NCc3cccnc3)c2)cc1,-5%,-26%,0%,16,7%,-29%
Cc1ccc(S(=O)(=O)NNc2ccccc2)c(C)c1,?,?,1%,-1,?,18µM*
C=CCN(C(=O)CCC(=O)O)C1CC(=O)N(c2ccc(OC)cc2)C1=O (stereo unspecified),-2%,3%,11%,31,9%,-2%
CCC1C(=O)NCCN1Cc1ccc2c(c1)CN(Cc1cc(OC)ccc1OC)CCO2 (stereo unspecified),·,-6%[9.04 µM],·,·,·,?
CCOC(=O)c1ccccc1NC(=O)COC(=O)c1cc([N+](=O)[O-])ccc1N1CCOCC1,-1%,?,?,?,9%,6.5µM*
CCOC(=O)c1cc(-c2ccc(OC)cc2)n(CCC(=O)Nc2nc3ccc(OCC)cc3s2)c1C,·,16µM*,?,·,·,9.2µM*
O=C(Nc1nnc([C@@H]2C[C@H](O)[C@@H](CO)O2)s1)c1cccc2ccccc12,·,-13%,·,17,·,1%
NC(=NCCc1ccccc1)NC(=O)c1cc(Cl)ccc1O,21µM*,?,·,-11,?,18µM*
Cc1nnc(Sc2cc(NCCO)c([N+](=O)[O-])c3nonc23)s1,18%,3.3µM*,?,2,?,2.3µM*
COc1cc2c(cc1OC)C(COc1ccccc1OC)N(C(=O)COc1ccc(Cl)cc1)CC2 (stereo unspecified),·,18µM*,0%,·,·,23µM*
O=C(Oc1ccc(Oc2ccccc2)cc1)N1CCC(O)CC1,-14%,-18%,0%,-25,-7%,?
